From PubChem BioAssay (Tox21)
Records with an inconclusive call do not appear. Calls of active or inactive are those of the source. Unless noted, the call rests on the fitted dose curve; in most records, active means well fitted curve in the direction sought with a large enough effect in the repeat runs; inconclusive means weak or mixed curves; inactive means no such curve, though single readings can be large; an effect the other way counts as inactive or inconclusive.

What was measured:
[1] = qHTS assay to identify small molecule antagonists of the glucocorticoid receptor (GR) signaling pathway - cell viability counter screen (AID 720693); further: nearly all actives have a fitted effect of over 55% in size
[2] = qHTS assay to identify small molecule antagonists of the androgen receptor (AR) signaling pathway - cell viability counter screen (AID 743033; further: nearly all actives have a fitted effect of over 45% in size)
[3] = qHTS assay to identify small molecule antagonists of the androgen receptor (AR) signaling pathway using the MDA cell line - cell viability counter screen (AID 743041; further: nearly all actives have a fitted effect of over 45% in size)
How it was run: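 MDA-kb2 AR-luc cells (MMTV-luciferase, AR/GR responsive) treated with compounds plus R1881 agonist for 16 h at 37C. CellTiter-Fluor added at 15.5 h; fluorescence read after 30 min in the same wells.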

[4] = qHTS assay to identify small molecule antagonists of the thyroid receptor (TR) signaling pathway - cell viability counter screen (AID 743064); further: nearly all actives have a fitted effect of over 50% in size
How it was run: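 GH3.TRE-Luc rat pituitary cells dosed after 4 hr plating, co-stimulated with T3 at 1 nM final, incubated 23.5 h at 37 C. Viability measured in the same wells by CellTiter-Fluor fluorescence after 30 min further at 37 C.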

[5] = test system: thyroid hormone receptor (rat, GH3 cells); assay: qHTS assay to identify small molecule agonists of the thyroid receptor (TR) signaling pathway (AID 743066; calls by dose curve; further: potency means the concentration at half of the fitted maximal effect)
[6] = target: Estrogen receptor (Homo sapiens) (UniProt P03372); assay: qHTS assay to identify small molecule antagonists of the estrogen receptor alpha (ER-alpha) signaling pathway (AID 743069; active means well fitted curve in the direction sought with a large enough effect in the signal ratio in the repeat runs, not every such curve was filed as active; the % refers to the signal ratio)
Estrogen receptor (Homo sapiens), sequence (P03372 whole entry, looked up): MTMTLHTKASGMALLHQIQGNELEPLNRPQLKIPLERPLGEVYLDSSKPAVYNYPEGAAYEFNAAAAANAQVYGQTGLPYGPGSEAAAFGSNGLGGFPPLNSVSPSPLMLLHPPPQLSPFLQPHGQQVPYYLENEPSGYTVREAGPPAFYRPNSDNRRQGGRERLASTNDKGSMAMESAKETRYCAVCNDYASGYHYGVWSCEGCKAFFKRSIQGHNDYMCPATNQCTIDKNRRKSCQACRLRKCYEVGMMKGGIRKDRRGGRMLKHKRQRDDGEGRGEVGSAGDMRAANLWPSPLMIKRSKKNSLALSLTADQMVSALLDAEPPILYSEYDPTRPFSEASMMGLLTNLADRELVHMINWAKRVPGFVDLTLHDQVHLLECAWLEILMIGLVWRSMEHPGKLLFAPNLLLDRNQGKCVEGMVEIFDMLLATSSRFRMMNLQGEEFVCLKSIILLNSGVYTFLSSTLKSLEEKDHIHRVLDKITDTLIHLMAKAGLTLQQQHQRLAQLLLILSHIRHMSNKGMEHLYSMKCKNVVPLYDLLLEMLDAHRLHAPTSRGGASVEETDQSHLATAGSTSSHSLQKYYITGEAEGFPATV
How it was run: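 HEK293 ER-alpha-UAS-bla GripTite cells, held overnight in 2% charcoal-stripped FBS, 5,000 cells/well, preincubated 4 h, then compound plus 17beta-estradiol for 18 h at 37C. Beta-lactamase read by LiveBLAzer B/G FRET substrate, 2 h at room temperature.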

[7] = qHTS assay to identify small molecule antagonists of the estrogen receptor alpha (ER-alpha) signaling pathway - cell viability counter screen (AID 743074; calls by dose curve;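 further: HEK293 cells carrying ER-alpha-UAS-bla reporter stimulated with 17beta-estradiol; nearly all actives have a fitted effect of over 45% in size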)
[8] = target: Estrogen receptor (Homo sapiens) (UniProt P03372); assay: qHTS assay to identify small molecule agonists of the estrogen receptor alpha (ER-alpha) signaling pathway (AID 743075; calls by dose curve; further: potency means the concentration at half of the fitted maximal effect)
[9] = target: Estrogen receptor (Homo sapiens) (UniProt P03372); assay: qHTS assay to identify small molecule agonists of the estrogen receptor alpha (ER-alpha) signaling pathway using the BG1 cell line (AID 743079); further: nearly all actives have a fitted effect of over 20% in size; further: potency means the concentration at half of the fitted maximal effect
[10] = qHTS assay to identify small molecule antagonists of the estrogen receptor alpha (ER-alpha) signaling pathway using the BG1 cell line (AID 743080; calls by dose curve;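 further: BG1 cells stimulated with 17beta-estradiol alongside compound; series mostly up to about 70 µM; nearly all actives have a fitted effect of over 25% in size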)
How it was run: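 BG1Luc4E2, endogenous ER-alpha, 4xERE-luc; 5 d charcoal-stripped FBS, phenol red free; 24 h plating; cpd + 17beta-estradiol 21.5 h, 37 C/5% CO2; CellTiter-Fluor viability 30 min, then ONE-Glo luciferase 30 min RT.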

[11] = qHTS assay to identify small molecule antagonists of the estrogen receptor alpha (ER-alpha) signaling pathway using the BG1 cell line - cell viability counter screen (AID 743081);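 further: compound given together with 17beta-estradiol as the ER stimulus; series mostly up to about 70 µM; nearly all actives have a fitted effect of over 45% in size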
Aromatase (Homo sapiens) = Aromatase (Homo sapiens) (UniProt P11511); assay: qHTS assay to identify aromatase inhibitors (AID 743083); further: series mostly up to about 70 µM; nearly all actives have a fitted effect of over 55% in size
Aromatase (Homo sapiens), sequence (P11511 whole entry, looked up): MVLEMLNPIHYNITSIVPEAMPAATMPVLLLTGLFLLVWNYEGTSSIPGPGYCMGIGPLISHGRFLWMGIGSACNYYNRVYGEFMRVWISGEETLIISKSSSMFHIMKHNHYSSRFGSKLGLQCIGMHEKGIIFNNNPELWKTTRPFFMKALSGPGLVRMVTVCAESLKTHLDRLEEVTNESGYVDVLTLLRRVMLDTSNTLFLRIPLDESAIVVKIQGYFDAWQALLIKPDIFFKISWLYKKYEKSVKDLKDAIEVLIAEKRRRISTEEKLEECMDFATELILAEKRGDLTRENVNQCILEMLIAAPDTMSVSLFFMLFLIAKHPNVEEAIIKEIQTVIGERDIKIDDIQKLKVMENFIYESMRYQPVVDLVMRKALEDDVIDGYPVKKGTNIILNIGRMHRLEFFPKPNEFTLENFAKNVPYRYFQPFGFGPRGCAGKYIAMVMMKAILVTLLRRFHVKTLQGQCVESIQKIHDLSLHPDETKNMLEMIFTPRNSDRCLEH

[12] = qHTS assay to identify aromatase inhibitors - cell viability counter screen (AID 743084);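 further: cells stimulated with testosterone during compound exposure; nearly all actives have a fitted effect of over 55% in size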
[13] = qHTS assay for identifying genotoxic compounds that show differential cytotoxicity against isogenic chicken DT40 cell lines with known DNA damage response pathways - wild type cell line (AID 743012); further: nearly all actives have a fitted effect of over 60% in size
How it was run: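 Using parental DT40 (300 cells/well), compounds delivered in DMSO incubate 40 h at 37 C/5% CO2. CellTiter-Glo reagent then stands 30 min at room temperature, and luminescence gives cell viability.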

[14] = qHTS assay for identifying genotoxic compounds that show differential cytotoxicity against isogenic chicken DT40 cell lines with known DNA damage response pathways - Rev3 mutant cell line (AID 743014); further: nearly all actives have a fitted effect of over 55% in size
[15] = qHTS assay for identifying genotoxic compounds that show differential cytotoxicity against isogenic chicken DT40 cell lines with known DNA damage response pathways - Rad54/Ku70 mutant cell line (AID 743015); further: nearly all actives have a fitted effect of over 60% in size
[16] = qHTS assay to identify small molecule antagonists of the thyroid receptor (TR) signaling pathway (AID 743065)
How it was run: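 GH3.TRE-Luc rat pituitary cells (two TREs driving luciferase) were dosed with compound, then stimulated with 1 nM T3 (final) for 23.5 h at 37 C. ONE-Glo luminescence was the read-out, with CellTiter-Fluor fluorescence as the cytotoxicity counter-screen.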

[17] = target: Androgen receptor (Homo sapiens) (UniProt P10275); assay: qHTS assay to identify small molecule antagonists of the androgen receptor (AR) signaling pathway (AID 743035; active means well fitted inhibition curve with a large enough effect in the signal ratio in the repeat runs, not every such curve was filed as active; the % refers to the signal ratio)
Androgen receptor (Homo sapiens), sequence (P10275 whole entry, looked up): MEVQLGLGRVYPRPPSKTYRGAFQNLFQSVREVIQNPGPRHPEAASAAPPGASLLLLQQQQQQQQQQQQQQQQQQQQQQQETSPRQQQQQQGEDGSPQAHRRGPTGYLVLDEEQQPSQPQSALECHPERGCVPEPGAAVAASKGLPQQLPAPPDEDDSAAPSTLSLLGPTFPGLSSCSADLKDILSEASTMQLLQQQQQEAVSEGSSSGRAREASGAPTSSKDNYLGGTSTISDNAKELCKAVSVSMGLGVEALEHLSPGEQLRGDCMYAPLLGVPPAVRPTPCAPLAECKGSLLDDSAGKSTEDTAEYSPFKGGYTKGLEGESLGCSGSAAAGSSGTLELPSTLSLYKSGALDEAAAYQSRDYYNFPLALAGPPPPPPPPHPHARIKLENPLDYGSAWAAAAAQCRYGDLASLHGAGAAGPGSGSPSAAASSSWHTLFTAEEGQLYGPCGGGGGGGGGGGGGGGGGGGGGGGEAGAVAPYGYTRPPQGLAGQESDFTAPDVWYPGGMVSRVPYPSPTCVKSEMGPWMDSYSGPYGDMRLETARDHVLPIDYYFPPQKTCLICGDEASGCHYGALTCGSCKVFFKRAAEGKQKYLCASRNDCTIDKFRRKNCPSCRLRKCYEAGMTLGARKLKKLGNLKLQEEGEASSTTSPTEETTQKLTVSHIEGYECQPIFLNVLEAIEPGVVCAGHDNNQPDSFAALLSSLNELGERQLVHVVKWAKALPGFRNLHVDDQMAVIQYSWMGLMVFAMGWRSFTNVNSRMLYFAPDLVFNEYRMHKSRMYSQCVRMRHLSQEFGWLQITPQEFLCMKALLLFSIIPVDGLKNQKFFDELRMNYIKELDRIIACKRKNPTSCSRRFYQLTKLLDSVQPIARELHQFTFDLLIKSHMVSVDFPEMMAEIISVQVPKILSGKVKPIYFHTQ
How it was run: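 Using qHTS, AR-UAS-bla GripTite HEK293 cells received compound, then R1881, and were cultured 16 h at 37C/5% CO2 before a 2 h room-temperature LiveBLAzer B/G FRET substrate step and fluorescence measurement.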

[18] = target: Androgen receptor (Homo sapiens) (UniProt P10275); assay: qHTS assay to identify small molecule agonists of the androgen receptor (AR) signaling pathway (AID 743036; active means well fitted activation curve with a large enough effect in the signal ratio in the repeat runs, with a control signal flat, not every such curve was filed as active; the % refers to the signal ratio)
How it was run: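 AR-UAS-bla HEK293 cells, plated 4 h before dosing, were treated with compound for 16 h at 37C. beta-Lactamase reporter read after 2 h with LiveBLAzer B/G FRET substrate at room temperature.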

[19] = target: Androgen receptor (Homo sapiens) (UniProt P10275); assay: qHTS assay to identify small molecule antagonists of the androgen receptor (AR) signaling pathway using the MDA cell line (AID 743042; further: nearly all actives have a fitted effect of over 55% in size)
How it was run: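 MDA-kb2 breast carcinoma cells carrying MMTV-luciferase (AR/GR responsive) were co-treated with compounds and the agonist R1881 for 16 h at 37C. Inhibition read as ONE-Glo luminescence; CellTiter-Fluor fluorescence measured in parallel for cytotoxicity.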
On the % scale 0 is the no-effect control and ±100 the full control effect.

NC(=O)C1(N2CCCCC2)CCN(CCCC(=O)c2ccc(F)cc2)CC1
inactive: Potency [1] | outcome [2] | outcome [3] | Potency [4] | Potency [5] | Potency [6] | Potency [7] | Potency [8] | Potency [9] | outcome [10] | outcome [11] | outcome (Aromatase (Homo sapiens)) | Potency [12]

CCS(=O)(=O)CCn1c([N+](=O)[O-])cnc1C
active: Potency [8] 10.2 µM [activator] | Potency [9] 2.27 µM
inactive: Potency [13] | Potency [14] | Potency [15] | outcome [2] | outcome [3] | Potency [4] | Potency [16] | Potency [5] | Potency [6] | Potency [7] | outcome [10] | outcome [11] | outcome (Aromatase (Homo sapiens)) | Potency [12]

O=S(=O)(O)SSS(=O)(=O)O
inactive: Potency [1] | outcome [2] | Potency [17] | outcome [18] | outcome [3] | outcome [19] | Potency [4] | Potency [16] | Potency [5] | Potency [7] | outcome [11] | outcome (Aromatase (Homo sapiens)) | Potency [12]

CCCCCCCCCCCCC1CO1 (stereo unspecified)
inactive: Potency [1] | outcome [2] | outcome [3] | Potency [4] | Potency [5] | Potency [6] | Potency [7] | Potency [8] | Potency [9] | outcome [10] | outcome [11] | outcome (Aromatase (Homo sapiens)) | Potency [12]

C=CCOC(=O)c1ccc(C(=O)OCC=C)c(C(=O)OCC=C)c1
inactive: Potency [1] | outcome [2] | outcome [3] | Potency [4] | Potency [16] | Potency [5] | Potency [6] | Potency [8] | Potency [9] | outcome [10] | outcome [11] | outcome (Aromatase (Homo sapiens)) | Potency [12]

CC(=O)OCC(=O)[C@@]1(O)[C@H](OC(C)=O)C[C@H]2[C@@H]3CCC4=CC(=O)C=C[C@]4(C)[C@@]3(F)[C@@H](O)C[C@@]21C
inactive: Potency [1] | outcome [2] | outcome [3] | Potency [4] | Potency [5] | Potency [7] | Potency [8] | outcome [11] | outcome (Aromatase (Homo sapiens)) | Potency [12]

CCCCC/C=C/CC(=O)OC
inactive: Potency [1] | outcome [2] | outcome [3] | Potency [16] | Potency [7] | outcome [11] | outcome (Aromatase (Homo sapiens)) | Potency [12]

CO[Si](CCCCl)(OC)OC
inactive: Potency [13] | Potency [14] | Potency [15] | outcome [2] | outcome [3] | Potency [4] | Potency [16] | Potency [5] | Potency [6] | Potency [7] | Potency [8] | Potency [9] | outcome [10] | outcome [11] | outcome (Aromatase (Homo sapiens)) | Potency [12]

CCC(=O)OCCC(C)CCC=C(C)C (stereo unspecified)
inactive: Potency [1] | outcome [2] | outcome [3] | Potency [4] | Potency [16] | Potency [5] | Potency [7] | outcome [11] | outcome (Aromatase (Homo sapiens)) | Potency [12]

CCOc1ccc(NC(=O)OC(C)C)cc1OCC
inactive: Potency [1] | outcome [2] | outcome [3] | Potency [4] | Potency [16] | Potency [5] | Potency [7] | outcome [11] | outcome (Aromatase (Homo sapiens)) | Potency [12]

CC(C)COC(=O)COc1ccc(Cl)cc1Cl
inactive: Potency [1] | outcome [2] | Potency [17] | outcome [18] | outcome [3] | outcome [19] | Potency [4] | Potency [16] | Potency [5] | Potency [7] | outcome [11] | outcome (Aromatase (Homo sapiens)) | Potency [12]

O=CO
inactive: viability change, negative = cytotoxic [1] -3.59% [at 7.04 µM] | activity change, negative = cytotoxicity [2] -5.92% [at 7.04 µM] | viability change, negative = cytotoxic [3] -3.77% [at 8.47 µM] | activity change, negative = cytotoxic [4] -0.961% [at 8.44 µM] | activity, negative = inhibition [16] -3.91% [at 8.44 µM] | activation [5] 0.246% [at 8.08 µM] | activity, negative = cytotoxicity [7] 6.52% [at 6.72 µM] | activity change, negative = cytotoxicity [11] 0.807% [at 8.47 µM] | activity, negative = inhibition (Aromatase (Homo sapiens)) 10.9% [at 8.47 µM] | activity change, negative = cytotoxicity [12] -4.37% [at 8.47 µM]

Cn1c(=O)c2c(ncn2CC2OCCO2)n(C)c1=O
inactive: Potency [13] | Potency [14] | Potency [15] | outcome [2] | Potency [17] | outcome [18] | outcome [3] | outcome [19] | Potency [4] | Potency [16] | Potency [5] | Potency [7] | outcome [11] | outcome (Aromatase (Homo sapiens)) | Potency [12]

Cc1oc(=O)oc1CN1CCN(c2cc3c(cc2F)c(=O)c(C(=O)O)c2n3C(C)S2)CC1 (stereo unspecified)
active: Potency [8] 23.9 µM [activator] | Potency [9] 8.41 µM
inactive: Potency [1] | outcome [2] | outcome [3] | Potency [5] | Potency [7] | outcome [11] | outcome (Aromatase (Homo sapiens)) | Potency [12]

C[N+](C)(C)CC(O)CCl (stereo unspecified)
inactive: Potency [13] | Potency [14] | Potency [15] | outcome [2] | outcome [3] | Potency [4] | Potency [16] | Potency [5] | Potency [6] | Potency [7] | Potency [8] | Potency [9] | outcome [11] | outcome (Aromatase (Homo sapiens)) | Potency [12]

O=C(O)CCNC(=O)c1ccccc1
active: Potency [5] 11.9 µM
inactive: Potency [1] | outcome [2] | outcome [3] | Potency [4] | Potency [16] | Potency [6] | Potency [7] | Potency [8] | outcome [10] | outcome [11] | outcome (Aromatase (Homo sapiens)) | Potency [12]

C[CH2][Ge]([Cl])([CH2]C)[CH2]C
inactive: Potency [1] | Potency [15] | outcome [2] | outcome [3] | Potency [16] | Potency [5] | outcome [11] | outcome (Aromatase (Homo sapiens)) | Potency [12]

CCCCCCCCCCCCCC(=O)OC
inactive: Potency [13] | outcome [2] | Potency [17] | outcome [18] | outcome [3] | outcome [19] | Potency [4] | Potency [16] | Potency [5] | Potency [6] | Potency [7] | Potency [8] | Potency [9] | outcome [10] | outcome [11] | outcome (Aromatase (Homo sapiens)) | Potency [12]

CCC(CO)CO
inactive: Potency [13] | Potency [15] | outcome [2] | outcome [3] | Potency [4] | Potency [5] | Potency [6] | Potency [7] | Potency [8] | Potency [9] | outcome [10] | outcome [11] | outcome (Aromatase (Homo sapiens)) | Potency [12]

CC(C)CCCCCCOC(=O)C1CCCCC1C(=O)OCCCCCCC(C)C (stereo unspecified)
inactive: Potency [13] | Potency [15] | outcome [2] | outcome [3] | Potency [4] | Potency [5] | Potency [7] | Potency [8] | Potency [9] | outcome [10] | outcome [11] | outcome (Aromatase (Homo sapiens)) | Potency [12]
